Data on 38 sequences can be found in the OligoGym collection.
Also: reference of the scale not given here.

The target of the first assay is ABCD4. The assay is described as follows: pooled miR-30 sensor sort-seq; sequence = guide strand. The settings on record: shRNA.
Sequence TTACAGATCTCACACTTCCAGA gave a sensor-assay potency score (higher = more potent) of -0.864.

As for ATCTGCATGTGCTTGAACCTAA, the sensor-assay potency score (higher = more potent) was -0.448.

The sequence TTCGCTGTCAGTCCTCCTGGTC showed a sensor-assay potency score (higher = more potent) of -0.858.

The target in the next assay is ABCG2. Described as above. Conditions: shRNA.
TTTGTCTCTTTGTAGAAGGAGG: the sensor-assay potency score (higher = more potent) was -1.31. On to TAACTCTTGAATGACCCTGTTA, for which the sensor-assay potency score (higher = more potent) was -0.548.

Consider TTCAGCTTTTGTCTCTTTGTAG, for which the sensor-assay potency score (higher = more potent) is -0.298. On the same count and under the same terms, the result for TTTAAAGTCTTCTTCTCTGTTT reads -0.358; that for TACGACTGTGACAATGATCTGA, 0.524. Still for that read-out and setting: the same measure for AACATCATCTTGTACCACGTAA: -0.468; for TATAATACTTGGTAACATCCTC: 0.377; for TTGAAGACTGTGATCTTCTTCT: 0.497. Consider TGAGATTGACCAACAGACCTGA, for which the sensor-assay potency score (higher = more potent) turned out to be 0.275. Same read-out and setting: the same measure for TAATATTTCTTTCTCAACTGGT: 0.563.

As to TTACCAAATATTCTTCGCCAGT, the sensor-assay potency score (higher = more potent) was -1.15. On the same count and under the same terms, the same measure for TTCTATGAGTGGCTTATCCTGC: -0.526.

The next assay has as its target ABHD14A. Described as above. Conditions: shRNA.
The sequence ATGGCCTGCATTGCGTAGCTTC yielded a sensor-assay potency score (higher = more potent) of -1.76. TTGCGTAGCTTCACCACAGAGT yielded a sensor-assay potency score (higher = more potent) of 0.297. Sequence GAGGTCTGTACCACAGTCGGGC returned a sensor-assay potency score (higher = more potent) of -1.45.

On to TCGAGCCAGGATGTGGTCCAGC, for which the sensor-assay potency score (higher = more potent) is -1.4.

As to TAGCTTCACCACAGAGTGGTTG, the sensor-assay potency score (higher = more potent) was -1.24. Consider TGCATTGCGTAGCTTCACCACA, for which the sensor-assay potency score (higher = more potent) is -1.6. TCTGTGACAGTAGCTGCAGTGT: the sensor-assay potency score (higher = more potent) is -1.16. For the sequence TCCATGAAGCAGCACCACCTCC, the sensor-assay potency score (higher = more potent) is -1.75.

In the case of TTGAGTGGGAGCACCTCGCGGT, the sensor-assay potency score (higher = more potent) was found to be 0.0609.

On to TGAGTGGGAGCACCTCGCGGTA, for which the sensor-assay potency score (higher = more potent) is -1.68.

As for TAAGGGTTGGAGTCTTCACAGC, the sensor-assay potency score (higher = more potent) is -1.08.

Another assay deals with ABHD14B. The assay is described as above. The settings on record: shRNA.
TTTGTCCAGGTAACAGGGGTGC showed a sensor-assay potency score (higher = more potent) of -1.14. As to TGCTTCAGGTGCTCAAAGCTGG, the sensor-assay potency score (higher = more potent) was -0.768.

TTCAGGTGCTCAAAGCTGGTCT registered a sensor-assay potency score (higher = more potent) of -0.558. For ATAGTTGGCAGCATTGATTTTG, the sensor-assay potency score (higher = more potent) is -0.758. The sequence TCCATATACAATCAGAGCTGGA returned a sensor-assay potency score (higher = more potent) of -1.62. TTGATTTTGTCAGTGCAGATGG registered a sensor-assay potency score (higher = more potent) of -0.728.

In the case of CTGGTCTCCATATACAATCAGA, the sensor-assay potency score (higher = more potent) is -2.16. AAAGCTGGTCTGACCCATGGGG returned a sensor-assay potency score (higher = more potent) of -0.273. TAGTTGGCAGCATTGATTTTGT had a sensor-assay potency score (higher = more potent) of -0.754. Sequence TTCTGCCAGGTCTCGGAGGAGA had a sensor-assay potency score (higher = more potent) of -1.13. As for TGGACTGATCACAACCGGGGGG, the sensor-assay potency score (higher = more potent) is -0.281. In turn, TGGTTTGTCCAGGTAACAGGGG registered a sensor-assay potency score (higher = more potent) of -0.958.
